According to PubChem BioAssay (NCI):
About 83,000 compounds went through this panel and 20% of them were active in at least one assay; those are over-represented in the sample as a whole.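 Activity criterion: percent growth below 10, measured after cells in 96-well plates were exposed to a single compound concentration for 48 hours.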 Calls of active or inactive are those of the source.

test system: HL-60(TB) leukemia; experiment: NCI-60 one-dose screen, 48 h (100 = growth as untreated, 0 = no growth, -100 = all killed); conditions: 10 µM unless noted

Structure (SMILES)	growth
COc1ccc(NC(=O)N/N=C/c2c[nH]c3ccccc23)cc1	1.79% (active)
COc1ccc2c(c1)C(=N/N=C(\C)c1ccc(OC)c(S(N)(=O)=O)c1)C(=O)N2	91.7% (inactive)
O=C(NN1C(=O)/C(=C/C=C/c2ccc([N+](=O)[O-])o2)SC1=S)c1ccc([N+](=O)[O-])cc1	-7.3% (active)
COc1cc(-c2nc3ccc(C)cc3[nH]2)ccc1OCc1nnc(-c2ccccc2Br)o1	69.5% (inactive)
Cn1cc(/C=N/Nc2ccnc3cc(Cl)ccc23)c2ccccc21	-60.3% (active)
C=C(c1ccc(OC)c(N)c1)c1cc(C)nc2ccccc12	-22.8% (active)
Cc1ccc(CSc2nc(-c3ccc(F)cc3)c(C#N)c(=O)[nH]2)cc1	56.6% (inactive)
CC(C)c1sc(NC(=O)c2cc(NC(=O)c3cc(NC(=O)c4nccn4C)cn3C)cn2C)nc1C(=O)NCCCN(C)C	47.1% (inactive)
Cc1ccc2c(c1)nc(-c1ccccc1)n2CC(=O)N=Nc1c(O)[nH]c2ccc(Br)cc12	7.86% (active)
COc1ccc(S(=O)(=O)Nc2ccc(-c3ccc4c(c3)NC(=O)/C4=C\c3ccc[nH]3)cc2)cc1OC	76.8% (inactive)
O=C(CSc1nnc(-c2c[nH]c3ccccc23)n1-c1ccccc1)c1ccc(Cl)cc1	88.9% (inactive)
C#CCOc1cc(N(CC)CC)ccc1C(C(=O)NC(C)(C)C)N(C(=O)C1CCc2cc(F)ccc2O1)c1cc(C)cc(C)c1 (stereo not given)	7.34% (active)
O=C(/C=C/Nc1ccc2oc(=O)ccc2c1)c1cc2cc(Br)ccc2oc1=O	131% (inactive)
C=CC(=O)Nc1ccc(C(=O)/C=C/c2ccc(N(C)CCF)cc2)c(O)c1	-32.2% (active)
CONC[C@]1(C)C=C2C(=O)[C@](C)(O)C3(CC3)C(C)=C2[C@H]1O	-29.3% (active)
CC(=O)Nc1cccc(Nc2nc(N[C@H]3CCCc4ccccc43)c3ccccc3n2)c1	90.6% (inactive)
O=C(c1ccccc1)c1ccc2nc(-c3ccc(F)cc3)[nH]c2c1	36.1% (inactive)
O=C(CSc1nc2sc3c(c2c(=O)n1-c1ccc(Cl)cc1)CCCC3)NNC(=O)c1ccc(Br)cc1	91.1% (inactive)

Structure (SMILES)	growth
Cc1cc(C(NC(=O)C2CC3(CC(Nc4cccc5c4C(=O)N(C4CCC(=O)NC4=O)C5=O)C3)C2)c2ccc3c(c2)OC(F)(F)O3)c(O)c2ncccc12 (stereo not given)	-16.4% (active)
O=C(CSc1nnc(-c2ccc3nc(-c4ccc(Cl)cc4)[nH]c3c2)o1)Nc1ccc(Br)cc1	-22.3% (active)
COc1ccc(C(=O)COc2ccc(NC(=O)Nc3ccc(Cl)c(C(F)(F)F)c3)cc2)cc1	19% (inactive)
Cc1cc(C)cc(Oc2cccc(-c3c(C)nnn3C3CCN(CCN(C)C)CC3)n2)c1	-37% (active)
COc1ccc(-c2nc3cc(C)ccc3n2CC(=O)N=Nc2c(O)[nH]c3ccc(Cl)cc23)cc1	41.1% (inactive)
Cc1ccc2c(c1)/C(=C/C(=O)c1cc3ccccc3oc1=O)C(=O)N2	53% (inactive)
O=C(CNc1nc(-c2ccccc2)cs1)Nc1cccc(Cl)c1	-2.63% (active)
COc1ccc2[nH]cc(-c3nnc(N)nc3-c3cn(C)c4ncc(Br)cc34)c2c1	35% (inactive)
Cc1ccc(C(=O)Nc2cc(-n3ccnc3C)cc(C(F)(F)F)c2)cc1C#Cc1cnc2cccnn12	-28.8% (active)
COc1cc(C2CC(c3cc(OC)c(OC)c(OC)c3)=NN2c2ccccc2)ccc1OCc1ccc(C)cc1 (stereo not given)	101% (inactive)
N#Cc1c(-c2cccc(Cl)c2Cl)cc(-c2c[nH]c3ccccc23)[nH]c1=O	62.1% (inactive)
COc1ccc(-c2nc3cc(C)ccc3n2CC(=O)N=Nc2c(O)[nH]c3ccc(OC)cc23)cc1	-62.1% (active)
O=c1oc2ccc(Br)cc2cc1C1=CSc2nc3sc4c(c3c(=O)n2N=C1)CCCC4	45.4% (inactive)
CC1=C(C(=O)OCc2ccccc2)C(c2cccc3ccccc23)n2c(nc3ccccc32)N1 (stereo not given)	1.4% (active)
O=Cc1cncc(-c2ccc3ncnc(N4CCc5cc(F)c(Cl)cc54)c3c2)c1	44.3% (inactive)
COc1cc(Nc2nc(O)c(/C=C3\C=Nc4ccccc43)s2)cc(OC)c1OC	-16% (active)
O=C(Nc1ccc(-c2ccc3c(c2)NC(=O)/C3=C\c2ccc[nH]2)cc1)Nc1ccc(Cl)c(C(F)(F)F)c1	4.76% (active)
